# Reference: PubChem BioAssay AID760 (NMMLSC, 2007)
# Among all 190,000 compounds or so, about 360 (0.19%) were called active. Roughly 2% stayed inconclusive and do not appear here.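 Rule for the calls: active = GTP binding activity at least 20 points away from 100%, either lowered or raised; inconclusive = signal likely due to the compound's own green fluorescence; inactive = the rest.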 Only a selection was taken, and actives are over-represented in it overall.
# Biological target: Ras-related protein Rab-2A (Canis lupus familiaris) (UniProt P61105)
# Assay: modulators of GTP binding to Rab2A wildtype, primary screen, biochemical, dog, bead-based flow cytometry, multiplex (AID 760);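 note: 0% = beads with excess unlabeled GTP and 100% = no-compound control corrected for plate trend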
# Conditions: GST-Rab2 wt beads, Bodipy-GTP binding, at 10 µM
row,Compound,GTP binding activity
1,COc1ccc(S(=O)(=O)N2CCOCC2)cc1NC(=O)CSc1ncnc2ccccc12,93% (inactive)
2,COc1ccc(NC(=O)c2cc3nc(-c4ccccc4)cc(C)n3n2)cc1OC,84% (inactive)
3,CC1CCCCC1NC(=O)CO/N=C/c1ccc(OC(F)F)cc1 (configuration not stated),97% (inactive)
4,Cc1ccc(NC(=S)N(Cc2ccco2)C(C)c2cccs2)cc1 (configuration not stated),101% (inactive)
5,CC(C)NC(=O)NC(=O)CSc1nnc(-c2ccccc2F)n1N,97% (inactive)
6,C=CCN(CC=C)S(=O)(=O)c1ccc(C(=O)Nc2nc3c(s2)CCc2ccccc2-3)cc1,39% (active)
7,Cc1cc(=O)oc2c1c(C)nn2-c1ccc(Cl)cc1,100% (inactive)
8,CC(=O)Nc1ccc(OCCC[n+]2cccc(C(=O)[O-])c2)cc1,97% (inactive)
9,Cc1cc(C)n(CC(=O)Nc2ccc([N+](=O)[O-])cc2)n1,96% (inactive)
10,Cc1ccnc(NS(=O)(=O)c2ccc(NC(=O)c3ccc(S(=O)(=O)N(C)C)cc3)cc2)n1,98% (inactive)
11,O=C(CCn1c(=O)[nH]c2ccccc2c1=O)NCCCN1CCN(c2cccc(Cl)c2)CC1,101% (inactive)
12,COC(=O)c1ccc(NC(=S)NN2CCOCC2)cc1,99% (inactive)
13,COc1ccc(S(=O)(=O)NCC2CCCN(C(=O)c3occc3C)C2)cc1 (configuration not stated),97% (inactive)
14,Cc1ccc(C2=NN(C(=O)COc3ncnc4ccccc34)C(c3ccco3)C2)cc1 (configuration not stated),93% (inactive)
15,Cc1ccc(N(C(=O)Cc2cccs2)C2C=CS(=O)(=O)C2)cc1Cl (configuration not stated),100% (inactive)
16,CSc1ccc(CNCCN2CCOCC2)cc1,96% (inactive)
17,CC(C)NC(=O)/C(C#N)=C\c1ccc(N(C)C)c(Br)c1,94% (inactive)
18,CCCC(c1nnnn1C(C)(C)C)N1CCN(Cc2ccccc2)CC1 (configuration not stated),98% (inactive)
19,Cc1ccc(-c2nn(-c3cccc(F)c3)cc2CNCCc2ccncc2)o1,101% (inactive)
20,O=C(/C=C/c1ccc(N2CCOCC2)cc1)c1ccccc1,97% (inactive)
21,O=C1NC2(CCCCCC2)C(=O)N1CCS(=O)(=O)Oc1ccccc1,96% (inactive)

row,Compound,GTP binding activity
1,Cc1cc(C2=NNC(=Nc3ccc(S(=O)(=O)N4CCOCC4)cc3)SC2)c(C)n1CC1CCCO1 (configuration not stated),101% (inactive)
2,COc1ccc(C/C(N)=N/OC(=O)c2ccco2)cc1OC,101% (inactive)
3,Cc1cc(C(=O)N/N=C/c2ccccc2[N+](=O)[O-])c(C)o1,95% (inactive)
4,O=C(CCN1C(=O)c2ccccc2C1=O)NCCCn1ccnc1,101% (inactive)
5,COCCN(CCOC)S(=O)(=O)c1ccc(C(=O)Nc2nc3c(s2)CCc2ccccc2-3)cc1,102% (inactive)
6,COc1ccc(CN2CCC(c3nc4ccc(Cl)cc4[nH]3)CC2)cc1,96% (inactive)
7,COc1ccc(N(CC(=O)NC2CCCC2)C(=O)CS(=O)CC(=O)Nc2ccc3c(c2)OCO3)cc1 (configuration not stated),95% (inactive)
8,C/C=C/C=C/C(=O)OCC(=O)Nc1ccc(Cl)cc1,93% (inactive)
9,COc1ccc(/C=N/Nc2ncnc3sc4c(c23)CCCC4)cc1O,71% (active)
10,O=C(O)/C=C/c1cn(-c2ccccc2)nc1-c1cccs1,93% (inactive)
11,CCCC(=O)OCC(=O)Nc1cc(Cl)ccc1[N+](=O)[O-],92% (inactive)
12,S=C(NCc1ccc2c(c1)OCO2)NCc1ccco1,101% (inactive)
13,CC(C)CCC(C)NC(=O)c1ccc2nccnc2c1 (configuration not stated),97% (inactive)
14,O=C(COC(=O)CNC(=O)c1ccccc1F)NCC(F)(F)F,101% (inactive)
15,CCN1CCN(C(=O)CCN2C(=O)c3ccccc3C2=O)CC1,98% (inactive)
16,CC(Sc1nnnn1C1CCCCC1)C(=O)O (configuration not stated),101% (inactive)
17,CCOC(=O)c1sc(NC(=O)CSc2n[nH]c(CC)n2)nc1C,97% (inactive)
18,CCc1nnc(NC(=O)CSc2nnnn2-c2cccc(C(C)=O)c2)s1,97% (inactive)
19,CSc1ncccc1C(=O)NC1CCCCCC1,99% (inactive)
20,O=C(Nc1nnc(C2CC2)s1)C1=NN(C2CCS(=O)(=O)C2)C(=O)CC1 (configuration not stated),96% (inactive)
21,Cc1cc(CNCc2c(C(=O)N(C)Cc3ccccc3)nc3ccccn23)nn1C,101% (inactive)

row,Compound,GTP binding activity
1,COc1ccc(OC)c(-n2c(=S)[nH]c3cc(C(=O)N4CCCCC4)ccc3c2=O)c1,100% (inactive)
2,CN1C(=O)/C(=C/C=C2\SCCN2C)OC1=S,98% (inactive)
3,Cc1nc(N2CCCCC2)sc1C=O,105% (inactive)
4,Cc1ccc(Nc2c(F)c(F)c(F)c(F)c2C(=O)O)c(C)c1,131% [activator] (active)
5,C=CCN1C(=O)C(O)(CC(=O)c2ccccn2)c2ccccc21 (configuration not stated),107% (inactive)
6,O=S(=O)(NCc1ccccc1)c1ccc(S(=O)(=O)N2CCCC2)cc1,100% (inactive)
7,Cc1cccc(CN2CCN(Cc3cnn(-c4ccccc4F)c3)CC2CCO)n1 (configuration not stated),99% (inactive)
8,COc1ccc(NC(=O)c2c(SC)nsc2SC)cc1,100% (inactive)
9,COc1cccc2c1OCC(CN1CCN(C3CCCCC3)C(CCO)C1)=C2 (configuration not stated),100% (inactive)
10,Cc1cc(C)n(-c2ccc3nncn3n2)n1,102% (inactive)
11,O=C(CCc1ccccc1)NCCc1cccs1,100% (inactive)
12,CN(CCC1CCOCC1)Cc1cn[nH]c1-c1ccc(-c2ccccc2)cc1,96% (inactive)
13,COC(=O)c1cc2n(n1)CCCNC2=O,100% (inactive)
14,Clc1ccc(CN2CCN(/N=C/c3cccnc3)CC2)cc1,101% (inactive)
15,COc1ccc(CCNC(=O)COC(=O)Cc2cc(OC)c(OC)c(OC)c2)cc1,96% (inactive)
16,CN1C(=O)/C(=C\c2ccc(-c3ccccc3)o2)SC1=S,88% (inactive)
17,CS/C(=C\[N+](=O)[O-])Nc1ccc(C)cc1,100% (inactive)
18,N#C/C(C(=S)Nc1ccccc1)=C1/NN=C(N2CCOCC2)N1c1ccccc1,90% (inactive)
19,COC(=O)c1sc2[nH]c(=S)n(N)c(=O)c2c1C,100% (inactive)
20,Cc1ccnc2nc(C(=O)OCC(=O)N(CC(C)C)CC(C)C)nn12,97% (inactive)
